Compound activity from PubChem.
A selection: hits, their analogues and other compounds. The true share with any hit is near 22%.
Shiga toxin inh – inhibitors of Shiga toxin in Vero cells; Vero cells, Shiga toxin protein synthesis inhibition reporter; actives 9.2% (n = 290,000); AID 2315; inhibition, % at 38.7 µM; in the data active means inhibition mostly above about 28%, no sharp cut-off; inactive means mostly below about 43%
Pf growth 48h – inhibits P. falciparum growth in the first generation, 48 h. actives 5.9% (n = 310,000). AID 504832. Potency, µM (doses to about 28.7 µM), most hits filed as inhibitors. P. falciparum luciferase growth in erythrocytes, 48 h
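Compounds are pin-transferred into medium, infected erythrocytes (2% hematocrit, 0.1% parasitemia final) are added, and plates sit one parasite generation at 37 C in 5% CO2. Detection reagent is then added and luminescence measured.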
LmPK inh – LmPK (Leishmania mexicana) enzyme inhibition; purified LmPK, Kinase-Glo ATP luminescence, 1 h; Potency, µM (highest dose often 57.5 µM), actives largely listed as inhibitors; actives 0.37% (n = 290,000)
Target sequence (Q27686 whole entry, looked up): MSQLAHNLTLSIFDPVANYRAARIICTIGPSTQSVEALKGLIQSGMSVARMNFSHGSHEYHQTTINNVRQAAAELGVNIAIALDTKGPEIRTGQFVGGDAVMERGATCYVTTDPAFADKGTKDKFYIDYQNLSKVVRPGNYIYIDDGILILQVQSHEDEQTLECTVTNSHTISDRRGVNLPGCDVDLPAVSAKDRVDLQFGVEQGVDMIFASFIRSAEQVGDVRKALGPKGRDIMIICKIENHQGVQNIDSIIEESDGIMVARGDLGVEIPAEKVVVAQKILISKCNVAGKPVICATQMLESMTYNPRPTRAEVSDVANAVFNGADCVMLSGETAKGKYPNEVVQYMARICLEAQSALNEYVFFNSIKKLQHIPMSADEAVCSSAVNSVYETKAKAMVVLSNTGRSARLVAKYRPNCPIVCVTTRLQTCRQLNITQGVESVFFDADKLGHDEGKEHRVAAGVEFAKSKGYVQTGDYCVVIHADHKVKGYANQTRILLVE
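Purified LmPK (0.1 nM) with 0.5 mM PEP and 0.1 mM ADP in imidazole buffer pH 7.2 with MgCl2/KCl, 1 h at room temperature. ATP formed was read by luciferase luminescence and normalized to no-enzyme and uninhibited controls.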
Cycloheximide cs – counter-screen hit for Shiga toxin inhibitors, cycloheximide. actives 12% (n = 300,000). cell reporter, cycloheximide protein synthesis inhibition counterscreen. AID 2314. max response, %; in the data active means max response mostly above about 13%, no sharp cut-off; inactive means mostly below about 14%; further: read at 38.3 µM for the half of the compounds with a filed dose
Pf growth 96h – inhibits malaria parasite growth, 96 h; P. falciparum luciferase reporter growth, 96 h; Potency, µM (highest dose often 28.7 µM), usual class: inhibitors; actives 6.9% (n = 320,000)
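Cell-based qHTS: luciferase-tagged P. falciparum in erythrocytes (2% hematocrit, 0.05% parasitemia final) incubated with compounds for 96 hours, 37 C, 5% CO2; luciferase detection reagent then added and luminescence measured.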
Of the large screens only hits and unclear results are named; the others gave an inactive call. Unless noted, the call rests on the fitted dose curve; in most records, active means well fitted inhibition curve with a large enough effect; inconclusive means small, poorly fitted or top-dose-only effect, or another doubt; inactive means no such curve, though single readings can be large or run the other way.

OCCN1CCN(c2cc(C(F)(F)F)nc3c(F)cccc23)CC1	Pf growth 48h inconclusive
Nc1ccc(/C=C/C(=O)c2ccco2)cc1	Shiga toxin inh active, Cycloheximide cs 69
Oc1ccc(Cl)cc1C1C=C(c2ccc3c(c2)OCO3)NC(c2cc(Br)ccc2F)N1 (configuration not stated)	Shiga toxin inh 83, Cycloheximide cs 31 (no result: Pf growth 48h, LmPK inh, Pf growth 96h)
Cc1ccc(C)c(C(=O)NC(C)c2ccc(-n3ccnc3)cc2)c1 (configuration not stated)	Pf growth 48h inconclusive, Pf growth 96h inconclusive
Cc1ccc(C(=O)N2CC3(C(C)C)CN(C(=O)c4ccc(C)cc4)CC(C(C)C)(C2)C3=O)cc1	Pf growth 96h 9.28µM (no result: Pf growth 48h)
Cc1ccccc1CN(c1ccc(C(=O)N/N=C/c2ccc(OCC(N)=O)cc2)cc1)S(C)(=O)=O	Pf growth 48h inconclusive
COc1cc(C)c(CNc2cccc(C)c2)cc1C	none (no result: Pf growth 48h)
COc1ccc(C(=O)N/N=C(/C)c2cccc(NC(=O)c3ccccc3F)c2)cc1	Pf growth 96h inconclusive
COc1ccc(CNC(=O)CC23CC4CC(CC(C4)C2)C3)cc1	none
Cc1c(C(=O)Nc2ccc3c(c2)OCCO3)sc2ncnc(N3CCCCC3C)c12 (configuration not stated)	Pf growth 48h inconclusive
O=C(CSc1nc(-c2ccccc2)c(-c2ccccc2)[nH]1)N1CCN(S(=O)(=O)c2ccccc2)CC1	Pf growth 96h inconclusive (no result: Pf growth 48h)
Oc1ccc(Nc2nc(-c3ccc4ccccc4c3)cs2)cc1	Shiga toxin inh 120.6, Cycloheximide cs 48.9, Pf growth 96h inconclusive (no result: Pf growth 48h)
O=C(Nc1cccc(S(=O)(=O)N2CCCCC2)c1)c1ccccn1	Cycloheximide cs 27
CCCc1nnc(NC(=O)CCC(=O)N2CCN(c3ccccc3)CC2)s1	Pf growth 96h inconclusive
O=C(O)CCNc1nc(-c2ccccc2)nc2ccccc12	none
Cc1ccc(NS(=O)(=O)c2cc(OCC(N)=O)c(C)cc2Cl)cc1	none
CN1CCN(S(=O)(=O)c2cccc(C(=O)NCCOc3ccccc3F)c2)CC1	none
N#CCCN1CCN(S(=O)(=O)c2ccc(S(=O)(=O)N3CCCCCC3)cc2)CC1	none
Cc1cc(C)c(C(=O)Nn2c(C)nc3ccccc3c2=O)cc1C	none
Cn1c(=O)n(Cc2ccccc2F)c(=O)c2c1nc1n2CCN1Cc1ccco1	Pf growth 48h inconclusive, Pf growth 96h 8.28µM
O=C1c2ccccc2C(=O)N1c1ccc(Cl)cc1	none (no result: Pf growth 48h)
CC1CC(C)CN(C(=O)CSc2ncnc3sccc23)C1 (configuration not stated)	none (no result: Shiga toxin inh, LmPK inh, Cycloheximide cs)
Cc1nc2ccc(-c3nc4ccccc4o3)cc2[nH]1	Shiga toxin inh 68.4, Cycloheximide cs 51.6, Pf growth 96h inconclusive
Cc1cnc(NC(=O)COc2ccc3c(c2)CCC3)s1	Shiga toxin inh 61.1, Cycloheximide cs 59.7, Pf growth 96h inconclusive
Nc1cc(-c2ccccc2)nn1Cc1ccccc1	Pf growth 96h inconclusive
COc1ccccc1-c1nn(-c2ccccc2)cc1C(=O)N1CCc2ccccc2C1	Pf growth 48h inconclusive, Pf growth 96h 3.7µM (no result: Shiga toxin inh, LmPK inh, Cycloheximide cs)
Cc1cc(C)cc(-c2nnc(SCc3ccc(C(=O)O)cc3)o2)c1	none
O=C(O)C1NCCc2ccccc21 (configuration not stated)	Pf growth 48h inconclusive
COc1ccc(NC(=O)c2cnn(-c3ccccc3)c2C)cc1	Cycloheximide cs 36 (no result: Shiga toxin inh)
Cc1cccc(N2C(=O)/C(=C/c3cccnc3)SC2=S)c1	none
COC(=O)c1ccc(NCCC(=O)O)cc1	none
COc1ccc(C(=O)Nc2cccc(/C=C(\CCC(=O)O)c3nc4ccccc4s3)c2)cc1	Shiga toxin inh 59, Cycloheximide cs 17
COc1cccc(NC(=O)Nc2nc(SC)ns2)c1	Shiga toxin inh 100, Cycloheximide cs 54
Cc1c(Br)ccc(NC(=O)CCN2C(=O)C3C4CCC(C4)C3C2=O)c1C (configuration not stated)	Shiga toxin inh 34, Cycloheximide cs 19
CC(C)=C[C@@H]1C[C@H](C)[C@H]2CC[C@H](C)c3c(O)c(O)c(C)c1c32	Pf growth 48h 3.7µM, Pf growth 96h 10.4µM (no result: Shiga toxin inh, LmPK inh, Cycloheximide cs)
COc1ccccc1CN1C[C@@H]2C[C@@H](c3[nH]c4c(C)cccc4c3C)N3CCC[C@@]23C1=O	Pf growth 48h 6.6µM, Pf growth 96h 12µM
CCn1c(SCC(=O)NCc2ccccc2)nc2c(c1=O)SC(C)C2 (configuration not stated)	Pf growth 96h inconclusive
CN1C(=O)C(CC(=O)NCC2CCCCC2)SC1=Nc1ccccc1 (configuration not stated)	none
CC(C)CN1C(=O)c2ccc(C(=O)Nc3c[nH]c(=O)[nH]c3=O)cc2C1=O	Pf growth 96h inconclusive
OCCC1CN(Cc2ccc3cc(Cl)ccc3n2)CCN1Cc1ccsc1 (configuration not stated)	Pf growth 48h inconclusive, Pf growth 96h 5.2µM
COc1cc(C(=O)O/N=C(\N)c2ccccn2)cc(OC)c1OC	Shiga toxin inh 66, Pf growth 48h inconclusive, Cycloheximide cs 34, Pf growth 96h inconclusive
COc1ccc(C2=NN(C(=O)c3ccccc3)C(c3cccc([N+](=O)[O-])c3)C2)cc1 (configuration not stated)	Pf growth 48h inconclusive, Pf growth 96h inconclusive
Cc1ccc(C(=O)N/C(=C\c2ccc(Cl)cc2)C(=O)NCCN2CCOCC2)cc1	Pf growth 96h inconclusive
CCSc1ncc(/C=N/Nc2ccc(Cl)cc2)n1C	Shiga toxin inh 112, Pf growth 48h inconclusive, Cycloheximide cs 77, Pf growth 96h inconclusive
O=C(CSc1ncnc2c1oc1ccccc12)Nc1cccc(Cl)c1	Cycloheximide cs 9.2
CCCc1ccc(OC(=O)c2ccc(O)cc2Cl)cc1	Shiga toxin inh 96.1, Cycloheximide cs 39.9
COc1ccc(Cl)cc1NC(=O)CN(C)C(=O)c1cn2ccccc2n1	none (no result: Shiga toxin inh, LmPK inh, Cycloheximide cs)
Nc1ccc(Br)cc1-c1nc2ccccc2[nH]c1=O	Shiga toxin inh 75.0
COc1ccc(Cl)cc1NC(=O)CSc1nnc(C2CC2)n1N	none (no result: Shiga toxin inh, LmPK inh, Cycloheximide cs)
O=C(c1ccc(O)cc1)c1ccc(Cl)cc1	Cycloheximide cs 21.4
CC(=O)Nc1cccc(NC(=O)Nc2cccc(F)c2)c1	none
O=C(c1cc(-c2ccccc2)n[nH]1)N1CCc2c([nH]c3ccccc23)C1c1ccccn1 (configuration not stated)	Pf growth 48h inconclusive, Pf growth 96h 8.28µM
COc1ccc(/C=N/Nc2ccc(C(=O)O)cc2)cc1OC	Cycloheximide cs 27
N#Cc1c(N)nc(Sc2ccc(Cl)cc2)c(C#N)c1-c1ccccc1Cl	Pf growth 48h inconclusive, Pf growth 96h 7.38µM
O=C(Nc1cccc([N+](=O)[O-])c1)c1ccc2ccccc2c1O	Cycloheximide cs 37
